Compound activity as filed in PubChem BioAssay.
ER stress death: ER stress cell death inhibition; CSM14.1 thapsigargin ER stress survival, ATP luminescence; relative survival (cellular ATP), % at 15 µg/mL (by protocol); 48,000 compounds, 0.33% hits;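 active means survival measured by cellular ATP above 50% at 15 µg/ml in the first screen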;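 further: cell death triggered by about 15 µM thapsigargin; ATP read 24 h after thapsigargin was added; plate controls were thapsigargin with DMSO for no effect and DMSO without thapsigargin for full effect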
* = called active by the depositor. Only a selection was taken, and hits are over-represented in it overall.

SMILES | ER stress death
CCCCc1c(C)nc(N/N=C/c2ccc(OCCC)cc2O)[nH]c1=O | 10.5
Cc1nonc1N=Cc1cc(I)cc(I)c1O | 2.6
Nc1nonc1C(=O)N/N=C/c1cccc(Br)c1 | -1.1
CCn1c2ccccc2c2nnc(-n3nc(C)c(Cc4ccccc4)c3C)nc21 | 2.8
COc1ccc(C2CC(=O)C3=C(C2)Nc2ccccc2NC3c2cc(OC)c(OC)cc2OC)cc1 (configuration not stated) | 8.0
O=C1CC(c2ccccc2)CC2=C1C(c1cccnc1)N(C(=O)c1ccccc1)c1ccccc1N2 (configuration not stated) | 78.9*
Cc1nn(-c2cc(Cl)ccc2Cl)c(C)c1-c1cccc([N+](=O)[O-])c1 | 2.1
O=C1CC(c2ccccc2)CC2=C1C(c1c(F)cccc1Cl)Nc1ccccc1N2 (configuration not stated) | 105.4*
COc1ccc(C2CC(=O)C3=C(C2)Nc2ccccc2NC3c2ccncc2)cc1OC (configuration not stated) | 6.1
O=C1CC(c2ccc(Cl)cc2)CC2=C1C(c1ccccc1F)Nc1ccccc1N2 (configuration not stated) | 5.6
COc1ccccc1/C=C(/C#N)c1nc2ccc(C)cc2[nH]1 | -1.9
COC(=O)/C(=C\C=C\N(C)c1ccccc1)C(C)=O | -5.0
CCc1ccc(C2Nc3ccccc3NC3=C2C(=O)CC(c2ccc(OC)c(OC)c2)C3)cc1 (configuration not stated) | 89.1*
COc1cccc(C2=NN(C(=O)c3ccc(C(C)(C)C)cc3)C(O)(C(F)(F)F)C2)c1 (configuration not stated) | 1.3
CCOC(=O)/C(=C/C=C/N(C1CCCCC1)C1CCCCC1)C(C)=O | 50.5*
COc1ccc(C2CC(=O)C3=C(C2)Nc2ccccc2NC3c2ccccc2)cc1 (configuration not stated) | 19.4
O=C(CSc1nccn1Cc1ccccc1)c1ccc([N+](=O)[O-])cc1 | 19.5
CC(C)(C)C1CCc2c(sc3ncn(N)c(=N)c23)C1 (configuration not stated) | -28.5
Cc1ccc(N2C(=O)C3C(C2=O)C2(C)C(=O)C3(C)C(c3ccccc3)=C2c2ccccc2)cc1Cl (configuration not stated) | 5.0
Cc1cccc(NC(=O)Cc2ccccc2)c1 | -5.5
CCN(CC)c1ccc(NC(=O)Cc2ccc(Cl)cc2)cc1 | 4.4
NC(=Nc1ccccc1)SC1CC(=O)N(c2ccc(F)cc2)C1=O (configuration not stated) | 6.6
COC(=O)COc1ccc(/C=N/n2cnnc2)cc1OC | 9.1
O=C(c1cccc([N+](=O)[O-])c1)c1ccc2c(c1)C(=O)N(c1ccc(Cl)cn1)C2=O | 6.7
O=C1N=c2ccccc2=C1c1sc(Nc2ccc(F)cc2)nc1O | -0.8
SMILES | ER stress death
Cc1ccc(C(=O)O/N=C(\N)Cc2ccc(Cl)cc2Cl)cc1[N+](=O)[O-] | 0.1
COc1ccc(C2CC(=O)C3=C(C2)Nc2ccccc2NC3c2cc(C)ccc2C)cc1 (configuration not stated) | 115.7*
COc1ccc(/C=C(/c2ccccc2)c2nc3ccccc3[nH]2)cc1 | 51.1*
COc1ccc(C(=O)Nc2ccc(C)cc2C)cc1OC | 1.3
COc1ccc(C2CC(=O)C3=C(C2)Nc2ccccc2NC3c2cc3c(cc2Cl)OCO3)cc1 (configuration not stated) | 6.9
COc1ccccc1NCC(=O)N/N=C/c1cc(Br)cs1 | 7.2
O=C(c1cc2n(n1)C(C(F)(F)F)CC(c1ccco1)N2)N1CCCc2ccccc21 (configuration not stated) | 13.7
Cc1ccc(N2NC(=O)/C(=C/c3ccc(N4CCOCC4)cc3)C2=O)cc1C | 8.7
CC1=C(C)CC(C(=O)c2ccc(Br)cc2)C(C(=O)O)C1 (configuration not stated) | -0.3
C/C(=N\N=C1\NC(=O)C(CC(=O)Nc2cc(Cl)ccc2Cl)S1)C(C)C (configuration not stated) | 3.1
COc1ccc(N(CC(=O)Nc2ccccc2Cl)S(C)(=O)=O)c(OC)c1 | 16.8
COc1ccc(C2CC(=O)C3=C(C2)Nc2ccccc2NC3c2ccc(Cl)c(Cl)c2)cc1OC (configuration not stated) | 12.2
O=C(CCNC(=O)/C(=C\c1ccccc1)NC(=O)c1ccco1)OCc1ccccc1 | 7.6
COP(=O)(OC)C(Nc1cc(Cl)cc(Cl)c1)c1cccc(O)c1 (configuration not stated) | -2.8
COc1ccc(C2CC(=O)C3=C(C2)Nc2ccccc2NC3c2ccc3c(c2)OCO3)cc1 (configuration not stated) | 5.1
C=CCOc1c(Cl)cc(CNn2cnnc2)cc1OC | 1.7
COc1ccc(Cl)cc1NC(=O)CN(c1ccc(C)cc1)S(=O)(=O)c1ccc(F)cc1 | -2.2
COc1ccc(C2CC(=O)C3=C(C2)Nc2ccccc2NC3c2ccc(SC)cc2)cc1OC (configuration not stated) | 112.2*
CCOC(=O)CC(O)(c1ccccc1)C(F)(F)C(F)F (configuration not stated) | 4.8
O=C(Nc1ccc(Cl)c(Cl)c1)c1ccc([N+](=O)[O-])o1 | 0.8
COc1ccc(-c2nc(-c3cc(OC)c(OC)cc3OC)[nH]c2-c2ccc(OC)cc2)cc1 | 116.5*
Cc1nc(N)sc1C(=O)N/N=C/c1ccc(Cl)cc1Cl | 2.8
COC(=O)C1=C(C)NC2=C(C(=O)CC(c3ccccc3)C2)C1c1ccc(Cl)cc1 (configuration not stated) | 0.0
CCC(=O)N1c2ccccc2NC2=C(C(=O)CC(c3ccccc3)C2)C1c1ccc(F)cc1 (configuration not stated) | 106.0*
COCCNC(=O)/C(=C/c1ccc(C(C)C)cc1)NC(=O)c1ccccc1 | 2.0
SMILES | ER stress death
COc1ccc2[nH]cc(CCNC(=S)Nc3ccccc3)c2c1 | -4.1
CCn1c2ccccc2c2cc(CN3CCN(C(=O)CC(C)C)CC3)ccc21 | 63.4*
CCC(C)c1ccc(OCCOc2ccc(/C=C3/SC(=S)N(C)C3=O)cc2OC)cc1 (configuration not stated) | 88.8*
CN(C)c1ccc(/C=C(/c2ccccc2)c2nc3ccccc3[nH]2)cc1 | 39.5
O=C1S/C(=C\c2ccc(-c3ccc([N+](=O)[O-])cc3)o2)C(=O)N1c1ccccc1 | -2.3
CCC(=O)N1c2ccccc2NC2=C(C(=O)CC(C)(C)C2)C1c1ccc(C#N)cc1 (configuration not stated) | -2.6
O=C(CC(=S)c1cccs1)c1ccncc1 | 60.9*
O=C(Cc1ccccc1)N1CCN(c2ccc([N+](=O)[O-])cc2Cl)CC1 | -5.8
O=C1CC(c2ccc3c(c2)OCO3)CC2=C1C(c1cc3c(cc1Br)OCO3)Nc1ccccc1N2 (configuration not stated) | 5.8
CC(C)COc1ccc(C(=O)N/C(=C/c2ccccc2)C(=O)NCC(=O)OCc2ccccc2)cc1 | 80.4*
COC(=O)c1c2nc3ccccc3sc-2cc(=O)c1N | -6.5
COc1cc(/C=C2/SC(=S)N(C)C2=O)ccc1OCc1cccc2ccccc12 | 8.4
COc1ccc(C2CC(=O)C3=C(C2)Nc2ccccc2NC3c2ccc(F)cc2)cc1OC (configuration not stated) | 13.3
COc1cc(NC(=O)c2cccnc2)c(OC)cc1NC(=O)c1cccnc1 | 16.6
O=C(COc1ccc2ccccc2c1)Nc1cccc(Cl)c1Cl | 0.2
CCOC(=O)c1ccc(-n2c(C)cc(/C=C3\SC(=O)NC3=O)c2C)cc1 | 3.2
CCOc1cc(/C=C2/SC(=S)N(C)C2=O)ccc1OCCOc1ccccc1C | 2.5
